Compounds with a hit are over-represented: about 5.6% of the library has one in this group of screens.
Six1-Eya2 blk = blocks human Six1 binding to Eya2; AlphaScreen GST-Six1/His-Eya2 binding, biochemical; stronger effect = lower value; activity change, % (concentration not given with the values); hit rate 0.56% among 360,000; in the data active = activity change below about -65%; inconclusive = mostly about -30% to -63%
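Homogeneous AlphaScreen proximity assay pairing GST-Six1 with His-tagged Eya2 (added as 5X mix: 250 nM and 500 nM) in 50 mM Tris pH 8.0, 300 mM NaCl, 1 mM TCEP. Glutathione donor and nickel acceptor beads; 1 h, 37 °C, dark.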
CtBP-E1A inh = inhibitors of CtBP/E1A interaction; AID 651724; hit rate 0.49% among 340,000; activity change, % (no concentration beside the values); AlphaScreen GST-E1A/His-CtBP binding, 1536-well; stronger effect = lower value; in the data active = activity change below about -65%; inconclusive = mostly about -30% to -63%
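In 5 uL wells, 23 nL compound meets equimolar GST-E1A and His-CtBP (5X stock 125 nM each) for 2 h, 37 °C. Beads (5X, 50 ug/mL) then 1 h, 37 °C, dark.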
Gal4-VP16 FLuc = inhibits Gal4-VP16 luciferase reporter, ROR gamma counter-screen; hit rate 3.5% among 310,000; Drosophila S2 Gal4-VP16 UAS-luciferase, luminescence, 20 h; AID 2546; Potency, µM (series often up to 53.6 µM), hits mostly inhibitors;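 note: Gal4-VP16 expression switched on by copper sulfate through the metallothionein promoter; nearly all actives have a fitted effect of over 50% in size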
RORg inh = inhibitors of mouse ROR gamma transcriptional activity; Drosophila S2 Gal4-RORgamma UAS-luciferase reporter, 20 h; Potency, µM (titrated, usually from 53.6 µM), usual class: inhibitors; AID 2551; P51450; hit rate 5.4% among 310,000; note: nearly all actives have a fitted effect of over 60% in size
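Stably transfected Drosophila Schneider cells are the test system, with ROR gamma fused to Gal4 and luciferase under UAS control; luminescence is read after 20 hr of 700 uM copper sulfate induction at ambient temperature.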
PKM2 act = PKM2 (human) enzyme activation; P14618; purified PKM2, Kinase-Glo ATP luminescence, activation; response scale: 0% is enzyme alone, no compound; Potency, µM (titrated, usually from 57.5 µM), hits mostly activators; hit rate 0.34% among 260,000; note: nearly all actives have a fitted effect of over 55% in size
Target sequence (P14618 whole entry, looked up): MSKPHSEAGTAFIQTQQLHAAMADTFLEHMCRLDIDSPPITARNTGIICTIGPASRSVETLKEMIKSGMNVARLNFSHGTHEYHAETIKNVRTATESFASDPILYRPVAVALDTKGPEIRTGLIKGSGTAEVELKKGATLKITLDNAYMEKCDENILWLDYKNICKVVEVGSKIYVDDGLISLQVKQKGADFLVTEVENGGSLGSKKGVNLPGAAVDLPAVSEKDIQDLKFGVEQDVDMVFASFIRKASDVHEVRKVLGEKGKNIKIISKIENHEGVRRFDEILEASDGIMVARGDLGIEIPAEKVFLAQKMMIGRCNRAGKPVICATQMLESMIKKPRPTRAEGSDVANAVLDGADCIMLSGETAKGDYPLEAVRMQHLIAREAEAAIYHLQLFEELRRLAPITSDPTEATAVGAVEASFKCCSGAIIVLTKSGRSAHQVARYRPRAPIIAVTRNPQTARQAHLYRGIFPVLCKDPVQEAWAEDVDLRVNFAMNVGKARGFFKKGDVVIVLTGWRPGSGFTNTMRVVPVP
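Purified hPK-M2 (>95%) run at intermediate activity with 0.1 mM ADP and 0.5 mM PEP in 50 mM imidazole pH 7.2, KCl, MgCl2; 1 h room temperature. ATP formed read by Kinase-Glo luminescence; normalized to uninhibited and no-enzyme controls.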
A number is an active result; – = inactive; ? = inconclusive; · = no result shown; [ ] = dose if it differs, or a comment. Unless noted, calls come from the whole dose curve; as a rule, active = well fitted curve in the direction sought with a large enough effect; inconclusive = small, poorly fitted or top-dose-only effect, or another doubt; inactive = no such curve, though single readings can be large; an effect the other way counts as inactive or inconclusive.

SMILES	Six1-Eya2 blk	CtBP-E1A inh	Gal4-VP16 FLuc	RORg inh	PKM2 act
Cc1cc(Cl)ccc1NC(=S)N1CCN(Cc2ccc3c(c2)OCO3)CC1	–	–	?	?	–
O=C(Nc1ccccc1F)c1ccc([N+](=O)[O-])s1	–	–	–	12.6µM	–
Cc1ccc2nc(N/C(=N/S(=O)(=O)c3cccs3)c3ccccc3Cl)sc2c1	–	–	–	–	–
O=C(NNc1nc(-c2ccc(Cl)cc2)cs1)c1ccco1	–	–	5µM	4µM	–
COc1ccccc1NC(=O)Nc1nc(CC(=O)N2CCN(c3ccccc3F)CC2)cs1	–	–	·	·	·
COCCN(C(=S)Nc1ccc(C)cc1C)C(C)c1ccco1 (stereo not drawn)	–	–	–	14µM	–
Cc1ccc(-n2c(Cc3ccccc3)n[nH]c2=S)c(C)c1	–	–	?	1.58µM	–
Nc1cccc(-c2nc3ccccc3s2)c1	–	–	–	?	–
O=C(N/N=C/c1cccc([N+](=O)[O-])c1)c1c[nH]c2ccccc12	–	–	–	?	–
Cc1ccc(NC(=O)n2ncc3c(C)cccc32)c(C)c1	–	–	?	–	·
Oc1c(N=Nc2nn[nH]n2)ccc2ccccc12	-76.0	?	·	·	·
COCCNC(=O)C1(C)CCCN(C(=O)c2ccc(F)c(Cl)c2)C1 (stereo not drawn)	–	–	·	·	·
O=C(CN1CCOCCOCCOCC1)Nc1ccccc1	–	–	–	–	–
Cc1ccc(NC(=S)N(CCN2CCCCC2)Cc2ccco2)cc1Cl	–	–	?	14µM	–
CCCC(=O)Nc1nc(C)c(-c2csc(Nc3ccccc3OC)n2)s1	–	·	–	–	–
CC(C)Cc1nc2ccccc2n1CCc1ccccc1	–	–	?	8.9µM	–
O=C(CCN1C(=O)[C@@H]2Cc3ccccc3CN2C1=O)N[C@@H](C(=O)O)c1ccccc1	–	–	–	–	–
O=C(Nc1scc(-c2ccccc2)c1C(=O)O)c1ccccc1F	?	?	–	–	–
CCOC(=O)c1c(C)[nH]c(C(=O)COC(=O)/C=C/c2ccc(OCC#N)c(OC)c2)c1C	–	–	–	–	–
c1ccc(-c2nc3c(ccc4ccccc43)[nH]2)nc1	–	–	1µM	0.355µM	–
COc1ccccc1S(=O)(=O)N(C)C[C@@H]1OCc2cnnn2CCCC(=O)N([C@@H](C)CO)C[C@H]1C	–	–	·	·	·
O=C(NC(=S)N1CCCCCC1)c1ccccc1Cl	–	–	1µM	0.794µM	–
CC1=CC(C)(C)NC(=S)N1c1ccc(C)cc1C	–	–	2.8µM	1.4µM	–
COc1ccc(N2C(=O)CC(N(C)CCc3ccc(OC)c(OC)c3)C2=O)cc1 (stereo not drawn)	–	–	–	–	–
C#CCOc1c(Br)cc(/C=N\NC(=O)CN2CCOCC2)cc1OCC	–	–	35.5µM	–	–
SMILES	Six1-Eya2 blk	CtBP-E1A inh	Gal4-VP16 FLuc	RORg inh	PKM2 act
Nc1nonc1-n1nnc(C(=O)N/N=C/c2ccc(OCc3ccccc3)cc2)c1COc1ccc(F)cc1	–	–	–	–	–
CC(C)NC(=S)NN(c1ccccc1)c1ccccc1	–	–	?	?	–
Cc1ccc(S(=O)(=O)/C=C/C#N)cc1	·	·	0.56µM	1.1µM	·
CC1=CN2C(=N)/C(=C/c3ccc(Sc4ccc(Cl)cc4)o3)C(=O)N=C2S1	–	–	4.5µM	?	–
O=C(O)/C=C/c1ccc([N+](=O)[O-])o1	–	–	–	11.2µM	–
Cc1ccc(NC(=O)CSc2n[nH]c(-c3ccccn3)n2)cc1	-77.4	-90.5	5.62µM	4.47µM	–
Cc1ccc(Nc2nc(Cl)nc(NC(C)(C)C)n2)cc1	–	·	·	·	–
O=c1[nH]c(-c2ccccn2)nc2ccccc12	-91.1	-89.3	7.08µM	3.98µM	–
O=C1NC2C3CC(c4ccccc43)C12 (stereo not drawn)	–	–	·	·	·
C[C@H](NC(=O)c1nc[nH]c1C(=O)NC(c1ccccc1)c1ccccc1)C(=O)OCc1ccccc1	–	–	35µM	?	–
O=C(CNCc1ccccn1)N1CCc2ccccc2C1	-89.0	-94.7	–	–	–
CCN(CC)S(=O)(=O)c1ccc(N2CC(C(=O)NC3(C)CCS(=O)(=O)C3)CC2=O)cc1 (stereo not drawn)	–	–	·	·	·
COc1cc(C(=O)NCc2ccccc2)cc(Br)c1OC	–	–	–	–	–
CCC(NC(=S)NCc1ccc(F)cc1)c1ccc(C)cc1 (stereo not drawn)	–	–	3.16µM	2.82µM	–
Cc1cc(C(=O)Nc2ccc(S(=O)(=O)N3CCOCC3)cc2)ccc1[N+](=O)[O-]	–	·	–	?	–
c1ccc(-c2nc(N3CCOCC3)c3ccccc3n2)nc1	?	?	5.62µM	2.51µM	–
Cc1ccc(C)c(S(=O)(=O)/N=C2\C=C(NS(=O)(=O)c3ccccc3)C(=O)c3ccccc32)c1	–	–	–	–	·
CCCNC(=O)C1(C)CCN(Cc2ccc(-n3ccnc3)cc2)C1 (stereo not drawn)	–	–	·	·	·
Cc1ccc(S(=O)(=O)N2CCOCC2)cc1C(=O)N1CCC(Cc2ccccc2)CC1	–	–	–	–	–
CCc1ccc(Cc2cnc(NC(=O)C3=NCCN3)s2)cc1	–	–	?	7.08µM	–
COc1ccc(N/N=C(\C#N)C(=N)SCc2ccccc2)cc1	–	·	16µM	?	–
O=C(CC12CC3CC(CC(C3)C1)C2)N/N=C/c1ccc([N+](=O)[O-])o1	–	–	?	10µM	–
Cc1cc(Sc2nc(N)ncc2[N+](=O)[O-])ncn1	?	?	?	0.79µM	–
CC(=O)N1CCCC(C)(C(=O)Nc2cccc(OC(C)C)c2)C1 (stereo not drawn)	–	–	·	·	·
CC1=NN(C(N)=S)C(=O)C1N=Nc1ccc(Br)cc1 (stereo not drawn)	–	–	1.26µM	0.447µM	–
SMILES	Six1-Eya2 blk	CtBP-E1A inh	Gal4-VP16 FLuc	RORg inh	PKM2 act
CS(=O)(=O)c1nc(-c2ccc(Br)cc2)n[nH]1	–	–	–	–	–
CCOC(=O)c1cnc(SCCN2CCOCC2)nc1N	–	–	–	–	–
COC(=O)CCCn1cc(CN2CC(N3CCCC3)CS2(=O)=O)nn1 (stereo not drawn)	–	–	·	·	·
COc1ccc(Nc2nc3ccccc3n2C)cc1	–	–	–	–	–
Cc1cc(C(=O)N/N=C/c2cc([N+](=O)[O-])ccc2O)c2ccccc2n1	-92	–	4.5µM	2.8µM	–
O=C(O)Cc1ccccc1C(=O)O	–	–	–	–	–

Screens deposited in PubChem by National Center for Advancing Translational Sciences (NCATS).
